{"source": "PubChem BioAssay (NCI)", "note": "About 83,000 compounds went through this panel and 20% of them were active in at least one assay; those are over-represented in the sample as a whole.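 Negative percent growth values reflect cell death: -40 means 40% of the cells present at the start died, and -100 means all died.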 Values without a mark were called inactive. Calls of active or inactive are those of the source. The calls were made as follows: active = growth percent below 10; inactive = the rest.", "data": [{"system": "HL-60(TB) leukemia", "experiment": "NCI-60 one-dose screen, 48 h (100 = growth as untreated, 0 = no growth, -100 = all killed)", "conditions": "10 µM unless noted", "values": [{"smiles": "Nc1nc(Cl)c2c(ncn2Cc2ccc(CCl)cc2)n1", "growth": "90.5%"}, {"smiles": "O=C(Nc1cccc(-n2cc(-c3ccncc3)c(-c3ccc(O)c(Cl)c3)n2)c1)c1ccc(N2CCOCC2)c(C(F)(F)F)c1", "growth": "-10.6% (active)"}, {"smiles": "COc1ccc2[nH]c(=O)c(/C=C/C(=O)c3ccccc3OC)cc2c1", "growth": "-2.46% (active)"}]}]}
